# Measured values reported in paper PMC12136788.
# Substitutions are numbered along the chain they refer to. Whole data set: some 24,000 sequences, median “enrichment r” near 0.99, cut for the highest 2% near 3.7. This excerpt belongs to a sample that is enriched for the highest values.
# B1: chr2:71272186:71272187:+_ENSMUSG00000027018_ENSMUST00000028408|mus_mus|FALSE|FALSE (ssRNA)
# RNA: GGGAGUUCUACAGUCCGACGAUCCUGUGCCUGUAUUGCCAUAUCUUCACUGAAUCCUUGCAGUAAUCUUUCCCGGGAGAAACUGGGCAAAAAUUGACAAAACUUCACAAGCACAAAGUCUCUUAGUUUCAAAUAGCUUCUGGACAACAGAGGAUUGAGCAUCA
# B2: chr7:117185563:117185564:+_ENSMUSG00000066232_ENSMUST00000084731|mus_mus|FALSE|FALSE (ssRNA)
# RNA: GGGAGUUCUACAGUCCGACGAUCGGGCUUCAGGUUCUUCCACGUAAGUGCAUGGGAAACUCCUUGAUUAAUAUAAUUUAAUGUCUGCUGUAAAACUCGAGGCGCCAUAUAUUGUUUUUCCUUGUACUGAUAUAACACUUUCAACAACAGAGGAUUGAGCAUCA
# B3: chr10:7433921:7433922:+_ENSMUSG00000040021_ENSMUST00000165952|mus_mus|FALSE|FALSE (ssRNA)
# RNA: GGGAGUUCUACAGUCCGACGAUCGCUUUGUGUAUGUUAGGCAAGUGCUCUACCACUGAGCCAUAUCCUUAGCCCCUAGAAAAUGUACUUUCUUAGUGAGUACAUACACGUAAAUUAAAAAAAAAAAUUACAAACUGAAAAUAACAACAGAGGAUUGAGCAUCA
# B4: chr10:7433921:7433922:+_ENSMUSG00000040021_ENSMUST00000165952|mus_mus|motif|central (ssRNA)
# RNA: B3 RNA with U76G, A77G
# B5: chr11:134117569:134117570:+_ENSG00000151502_ENST00000281187|hu_hu|motif|central (ssRNA)
# RNA: GGGAGUUCUACAGUCCGACGAUCAGAAACAUGUAAACACUGCAGCUGCUUAAUUACAAGUUGCACUGCUUGAUUUAGUACCGGUGCACUCCCAGGUUUGGGGACCUUAAGAGAGGGGGACAGGAGCCUCCCCUCACUUUCACACAACAGAGGAUUGAGCAUCA
# B6: chr18:65376317:65376318:+_ENSMUSG00000024589_ENSMUST00000163516|mus_hu|FALSE|FALSE (ssRNA)
# RNA: GGGAGUUCUACAGUCCGACGAUCUUUCAUGCCAACAGGAAGCUAACCCUUUUCUAGAAAACGUUCUCCAAGCUCCCGUCCUAAUGCUGUGGCACUUUCUCUGACAUACUGAGAACACUCUGGGGUGGGGGUGUGUGUAUGCAACAACAGAGGAUUGAGCAUCA
# B7: 56885736_56885856_9979_3pUTR_ENSMUSG00000055296_ENSMUST00000068792|mouse|control|control (ssRNA)
# RNA: GGGAGUUCUACAGUCCGACGAUCAUCUUAUAUUGAUCUAGAUUUGACCACAGAUAAACCUUGUACUGCCUAGUCUUGUGUCAACUUGACACAGCUGGAGUUAUCACAGAGAAAGGAGCUUCAGUUGAGGAAAUGCCUCCAUGACAACAGAGGAUUGAGCAUCA
# B8: chr13:31725248:31725249:-_ENSG00000120694_ENST00000320027|perfect_dup|motif|central (ssRNA)
# RNA: GGGAGUUCUACAGUCCGACGAUCUUUGGAUUUUGCAUCCAAUUUGUACUUGGUUUUAAAUUCAGCACAAAAAUGUUCGGCGGGCUUCUCAUCAAAGUUCUUUCCUCCUAAGAAGGGAUCAAAAGCUGUGCCUAGAACCUUCAGCAACAGAGGAUUGAGCAUCA
# B9: chr2:35037708:35037709:-_ENSMUSG00000026878_ENSMUST00000028238|mus_hu|FALSE|FALSE (ssRNA)
# RNA: GGGAGUUCUACAGUCCGACGAUCCUGUUUUUACAACAGAGUUUUUUCUUUUUUUUUAAUUAAACCCAGUAAGAUGUACAGAAGACAAUGAGGCAGUAAAAAGUACUGCUUCCAACAGACAGAGGUGAAAGGUCAAAUGAGGGGCAACAGAGGAUUGAGCAUCA
# B10: chr1:60041781:60041782:+_ENSMUSG00000041040_ENSMUST00000036540|mus_mus|motif|central (ssRNA)
# RNA: GGGAGUUCUACAGUCCGACGAUCUUAAGGAGUGAAUCUCAACUUUACAAAUUUAGUAAUGGCAAGUUUACUUUAGUUUCCGGAAAGAAAACCUCAGGAUCUCAGUUCAAUCCCAGACAGAGAAAGCUCUCCAUGGGGCCACUGCAACAGAGGAUUGAGCAUCA
# B11: chr13:99559765:99559766:-_ENSMUSG00000041685_ENSMUST00000040340|mus_mus|motif|central (ssRNA)
# RNA: GGGAGUUCUACAGUCCGACGAUCCUGAACUUCCUUUAUUAAUUCCUGUAAUUUUCUAACAAGAUCCAAAUGACAAUUUGCGGAUUUCUCUGUAGAUGUUUUGAAUACAUCCCACAUUGGUGCAAAUGUUCCAAGUUGUGAAUACAACAGAGGAUUGAGCAUCA
# B12: chr11:75578338:75578339:+_ENSMUSG00000020849_ENSMUST00000067664|perfect_dup|FALSE|FALSE (ssRNA)
# RNA: GGGAGUUCUACAGUCCGACGAUCUUAAGAACUUUUGAAAACUGUUUAAAAAAAAAAAAAAAAAACCAACAGGGCAGGAACCUAAAUUCUGAGACCAAAUGUAAAAGUCAGAUUUGGUGGUUCUCAGUGACAAUGGGGAGUUUCCAACAGAGGAUUGAGCAUCA
# B13: chr11:75578338:75578339:+_ENSMUSG00000020849_ENSMUST00000067664|perfect_dup|motif|central (ssRNA)
# RNA: B12 RNA with U82G, A83G
# B14: chr18:47247233:47247234:+_ENSMUSG00000042705_ENSMUST00000049388|mus_hu|motif|central (ssRNA)
# RNA: GGGAGUUCUACAGUCCGACGAUCUUGUAUAUGGCUAUUUUCUUAAUUUUAUUCAUGUAAUUACCAAAGCUCUGUAUUCGGCGGAGGUACACAUCUUAUCUUGUAUCCAUGGACGCUCCUUGAUACAUUAUGGUAUCAUCCAGCCAACAGAGGAUUGAGCAUCA
# Biological target: T1, UNK ZnF1-3 (human, UniProt Q9C0B0 31-174)
# T1 sequence: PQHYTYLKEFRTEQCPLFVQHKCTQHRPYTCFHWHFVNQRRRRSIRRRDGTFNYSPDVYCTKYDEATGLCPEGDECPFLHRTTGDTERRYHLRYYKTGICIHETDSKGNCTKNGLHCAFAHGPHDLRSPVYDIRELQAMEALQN
# Assay: nsRBNS (natural sequence RNA bind-n-seq); RBNS binding buffer (assumed for nsRBNS): 25 mM Tris pH 7.5, 150 mM KCl, 3 mM MgCl2, 0.01% Triton X-100, 500 ug/ml BSA, 20 U/ml SUPERase-In, 4 C; UNK is unkempt and MSI1 is Musashi-1; names of the RNAs are library labels; protein concentration not given here; high values mean tight binding
row,Binder,binding signal
1,B1,1.25 enrichment R
2,B2,1.59 enrichment R
3,B3,8.06 enrichment R
4,B4,5.64 enrichment R
5,B5,0.758 enrichment R
6,B6,0.949 enrichment R
7,B7,1.28 enrichment R
8,B8,1.17 enrichment R
9,B9,1.64 enrichment R
10,B10,0.919 enrichment R
11,B11,0.623 enrichment R
12,B12,4.7 enrichment R
13,B13,5.06 enrichment R
14,B14,1.03 enrichment R
